Screening results from PubChem BioAssay.
ATXN2 expr inh: Primary qHTS for Inhibitors of ATXN expression. HEK-293 ATXN2-luciferase reporter, luminescence, 24 h. Potency, µM (doses to about 57 µM), for inactives: at the highest dose activity change, negative = inhibition, most hits filed as inhibitors. 0.72% of 360,000 active. AID 1745845, 2022; note: % is set by controls: 0 for no effect and ±100 for the full control effect; nearly all actives have a fitted effect of over 55% in size
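qHTS (up to 57 uM final) was run with 24 h compound exposure of reporter cells at 37 °C. Each well was multiplexed: SteadyGlo luminescence measured ATXN2-luciferase expression after a fluorogenic Gly-Phe-AFC viability readout (25 uM final).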
KB-3-1 cytotox: qHTS assay for MDR1-selective chemotherapeutics: Primary screen using the parental adenocarcinoma cell KB-3-1. KB-3-1 viability, CellTiter-Glo ATP luminescence, 72 h. Potency, µM (titrated, usually from 46.1 µM), most hits filed as cytotoxic. 1.4% of 400,000 active; note: % is set by controls: 0 for no effect and ±100 for the full control effect; nearly all actives have a fitted effect of over 60% in size
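Cytotoxicity in the drug-sensitive parental line KB-3-1 was scored as loss of CellTiter-Glo luminescence following 72 h incubation with compound. Values come from curve fitting of normalized concentration-response data.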
KB-V1 MDR tox: qHTS assay for MDR1-selective chemotherapeutics: Primary screen using the drug-selected MDR subline cells KB-V1; KB-V1 MDR cells viability, CellTiter-Glo, 72 h; Potency, µM (titrated, usually from 46.1 µM), usual class: cytotoxic; 3.4% of 400,000 active; note: % is set by controls: 0 for no effect and ±100 for the full control effect; nearly all actives have a fitted effect of over 60% in size
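KB-V1, DMEM (no phenol red) + 10% FBS; cpd pin-transferred, titration series; 72 h, 37 degrees C; CellTiter-Glo, luminescence. Data normalized, curve-fit.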
ATXN viability: Viability Counterscreen for Primary qHTS for Inhibitors of ATXN expression; S2 cells (HEK-293 line with an ATXN2-luciferase reporter) viability, CellTiter-Fluor protease fluorescence, 24 h; Potency, µM (top dose mostly 56.7 µM), actives largely listed as cytotoxic; 0.49% of 400,000 active; note: nearly all actives have a fitted effect of over 40% in size
HepG2 tox-1: qHTS for Inhibitors of TGF-b: Cytotox Counterscreen; HepG2 CAGA-GFP viability, ATP luminescence, 18 h; Potency, µM (top dose mostly 46.1 µM), inactives show at the top dose activity change, negative = cytotoxicity, usual class: cytotoxic; 0.76% of 410,000 active; AID 588856, 2011
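HepG2 CAGA-GFP cells (1000/well, DMEM with 1% FBS) received compound, then TGF-beta at 500 pg/mL final, and were incubated 18 hours at 37 degrees C. Viability was read by CellTiter-Glo luminescence. Media-only wells were set as complete cell-killing and DMSO as no toxicity.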
TGFb SMAD3 inh: qHTS for Inhibitors of TGF-b. Potency, µM (titrated, usually from 46.1 µM), for inactives: at the highest dose activity, negative = inhibition, hits mostly inhibitors. HepG2 CAGA-GFP TGF-b/SMAD3 reporter, GFP fluorescence, 18 h; TGF-beta stimulated, 500 pg/mL final. 1.2% of 410,000 active; note: % is set by controls: 0 for no effect and ±100 for the full control effect; nearly all actives have a fitted effect of over 65% in size
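Read-out: total well GFP (ex488/em500-530) summed from mean per-cell fluorescence. Cells: HEPG2 CAGA-GFP, 1% FBS DMEM, 18 h at 37 degrees C with 500 pg/mL final TGF-beta. Unstimulated wells served as the full-inhibition control; stimulated DMSO wells = 0%.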
TGFb CAGA inh: qHTS for Inhibitors of TGF-b: Confirmation of Cherry Picks | shares compounds with TGFb SMAD3 inh | HepG2 CAGA-GFP TGF-b reporter, GFP fluorescence, 18 h; cells stimulated with TGF-beta, 500 pg/mL | Potency, µM (titrated, usually from 46.1 µM), for the others: at the highest dose activity, negative = inhibition, most hits filed as inhibitors | 63% of 1,600 active; note: % is set by controls: 0 for no effect and ±100 for the full control effect; nearly all actives have a fitted effect of over 65% in size
HepG2 tox-2: qHTS for Inhibitors of TGF-b: Cytotox Counterscreen for Cherry Picks; shares compounds with TGFb SMAD3 inh; HepG2 CAGA-GFP viability, ATP luminescence, 18 h; cells stimulated with TGF-beta, 500 pg/mL; Potency, µM (highest dose often 46.1 µM), inactives show at the top dose activity, negative = cytotoxicity, actives largely listed as inhibitors; 27% of 1,600 active; note: % is set by controls: 0 for no effect and ±100 for the full control effect; nearly all actives have a fitted effect of over 70% in size
CCL64 TGFb inh: qHTS for Inhibitors of TGF-b: CCL64 Cells Orthogonal Assay for Cherry Picks. Potency, µM (top dose mostly 46.1 µM), inactives show at the highest dose activity, negative = inhibition, actives largely listed as inhibitors. 41% of 1,600 active. shares compounds with TGFb SMAD3 inh. CCL64 CAGA-GFP reporter, TGF-b stimulated, GFP fluorescence, 18 h. AID 720536, 2013; note: nearly all actives have a fitted effect of over 65% in size
TGFb COP inh: qHTS for Inhibitors of TGF-b: Hit Validation in HepG2 Cells using COP promoter; HepG2 COP-GFP TGF-b reporter, GFP fluorescence, 18 h; cells stimulated by added recombinant TGF-beta; AID 720537, 2013; Potency, µM (highest dose often 46.1 µM), inactives show top-dose activity, negative = inhibition, most hits filed as inhibitors; 3% of 1,600 active; shares compounds with TGFb SMAD3 inh; note: nearly all actives have a fitted effect of over 70% in size
Starred values were filed as active, the others as inactive; i = inactive; ? = inconclusive; . = not tested or not shown. Most compounds without a hit are left out; they make up all but 5.9% or so of the library. Calls come from the whole dose curve; as a rule, active = well fitted curve in the direction sought with a large enough effect; inconclusive = small, poorly fitted or top-dose-only effect, or another doubt; inactive = no such curve, though single readings can be large; an effect the other way counts as inactive or inconclusive. Potency is the fitted concentration of half-maximal effect.

SMILES | ATXN2 expr inh | KB-3-1 cytotox | KB-V1 MDR tox | ATXN viability | HepG2 tox-1 | TGFb SMAD3 inh | TGFb CAGA inh | HepG2 tox-2 | CCL64 TGFb inh | TGFb COP inh
COc1ccc2nc(Nc3nc(CSc4nc5ccccc5[nH]4)cc(=O)[nH]3)nc(C)c2c1 | 0% | ? | ? | i | 4% | 2.8µM* | 8.2µM* | ? | 18µM* | 26%
C(=C\c1ccccc1)/CN1CCN(C(c2nnnn2C2CCCC2)C2CC2)CC1 (stereo not drawn) | 0% | i | i | ? | -27% | 7.9µM* | ? | -24% | -15% | 12%
Oc1c(Br)cc2oc3c(c2c1CNCc1ccccc1)CCCC3 | -14% | i | ? | i | 1% | 17% | . | . | . | .
CC(=O)c1ccc(F)c(-c2cc(C)cc3c2OC(CNC(=O)c2cccnc2)C3)c1 (stereo not drawn) | . | . | . | i | . | . | . | . | . | .
CC(=O)Nc1ccc(NC(=O)c2cc(C)nn2-c2ccccc2)cc1 | 4% | i | i | i | 7% | ? | . | . | . | .
CC[C@]12c3[nH]c4ccc(Cl)cc4c3CCN1C(=O)[C@@H](CC(=O)NCC13CC4CC(CC(C4)C1)C3)C[C@@H]2C(=O)N1CCN(C(=O)C2CC2)CC1 | 25µM* | ? | i | ? | -21% | 10µM* | 9.2µM* | ? | 23µM* | 68%
COc1cc(CNc2ccc3[nH]c(=O)[nH]c3c2)ccc1OCc1ccc(F)cc1 | 3% | i | ? | i | -6% | -19% | . | . | . | .
Cc1ccc(C(=O)Nc2cccc(C(F)(F)F)c2)cc1Nc1cnccn1 | 0% | i | i | i | -36% | ? | . | . | . | .
Cc1ccc(C)c(S(=O)(=O)Nc2ccccc2C(=O)Nc2cc(C)on2)c1 | ? | ? | i | i | -36% | 7.9µM* | ? | ? | ? | 22%
COc1ccc(C)c2sc(N(CCCN(C)C)C(=O)c3ccc(S(=O)(=O)N4CCc5ccccc5C4)cc3)nc12 | 28µM* | ? | 10µM* | . | 7.1µM* | 5µM* | 4.6µM* | 5.2µM* | 5.2µM* | ?
COc1ccc(NC(=O)CSC2=Nc3ccccc3C3=NC(CC(=O)NCc4ccc(F)cc4)C(=O)N23)cc1 (stereo not drawn) | . | i | i | . | -2% | 4% | . | . | . | .
Cc1ccc(NC(=O)Nc2nnc(-c3ccncc3)s2)cc1C | -34% | ? | ? | i | -44% | 7.9µM* | 9.2µM* | ? | ? | 27%
CCSc1nnc(NC(=O)Nc2cccc(C)c2)s1 | -7% | i | i | i | -25% | 7.9µM* | ? | ? | ? | 21%
CCn1nc([N+](=O)[O-])c(C(C#N)c2nc3cc(C(F)(F)F)ccc3s2)c(Cl)c1=O (stereo not drawn) | ? | 15µM* | ? | . | -100% | 0.35µM* | 3.3µM* | 8.2µM* | 5.2µM* | -29%
COc1cc(Cl)ccc1OCc1cc(C(=O)N(C)Cc2cccc3cnccc23)no1 | 2% | ? | ? | i | -39% | 11µM* | 15µM* | ? | ? | 14%
CCCCn1cnc2cc(NCc3ccncc3)ccc21 | 4% | i | ? | i | 3% | -15% | . | . | . | .
OC[C@@H]1CN(Cc2ccc(-c3ccccc3)cc2)C[C@H](n2cnc3c(Nc4ccccc4)ncnc32)O1 | ? | 13µM* | 21µM* | i | -23% | 10µM* | 8.2µM* | ? | ? | 26%
CC(C)(C)C(=O)/C(=C/c1ccncc1)n1cncn1 | 16µM* | 6.5µM* | ? | . | 14µM* | 4.5µM* | 18µM* | 13µM* | 5.8µM* | ?
CNC(=O)c1cnc2sc(N3CCC(C)CC3)nn2c1=O | 31% | i | i | i | 3% | -7% | . | . | . | .
C(=N\Nc1nc2ccccc2[nH]1)/c1ccc2c(c1)OCCO2 | . | ? | i | i | -53% | ? | . | . | . | .
CC(=NNc1nc2ccccc2o1)c1cc2ccccc2cn1 | ? | ? | ? | i | -52% | 0.32µM* | ? | 18µM* | ? | 22%
Cc1cccc(-n2ncc3c(N4CCN(c5ccccc5)CC4)ncnc32)c1 | . | i | i | . | -8% | -15% | . | . | . | .
CN(Cc1cnn(-c2ccccc2)c1)C(=O)c1cccc(S(=O)(=O)N(C)c2ccccc2)c1 | . | i | ? | ? | -23% | -9% | . | . | . | .
O=C(CSc1nccn1-c1ccc(F)cc1)Nc1nc2ccccc2s1 | . | . | . | . | -41% | -29% | . | . | . | .
COC(=O)CCNC(=O)N1CCN(c2nnc(C)c3c(C)n(-c4ccccc4)nc23)CC1 | -9% | i | i | i | 4% | -1% | . | . | . | .
